Screens deposited in PubChem BioAssay by National Center for Advancing Translational Sciences (NCATS).
Only some compounds are listed: those with a hit (about 10% of all), similar ones and a draw of the others.
G9a inh – qHTS Assay for Inhibitors of Histone Lysine Methyltransferase G9a; G9a H3K9 monomethylation, AlphaScreen, 2 h; AID 504332, 2011; Potency, µM (doses to about 102 µM), hits mostly inhibitors; hit rate 8.8% among 350,000; Histone-lysine N-methyltransferase EHMT2 (Homo sapiens), Q96KQ7; also: nearly all actives have a fitted effect of over 75% in size
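Signal arises when biotinylated H3K9 peptide, once monomethylated, bridges streptavidin donor and antibody-captured acceptor beads. Enzyme at 20 nM was preincubated 15 min with test compounds; peptide 500 nM and SAM 20 uM then reacted for 2 h.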
CtBP-E1A inh – qHTS Assay for Inhibitors of the CtBP/E1A Interaction; CtBP / adenovirus E1A interaction (AlphaScreen); AlphaScreen GST-E1A/His-CtBP binding, 1536-well; hits give low values; activity change, % (concentration not given with the values); hit rate 0.49% among 340,000; in the data active = activity change below about -65%; inconclusive = mostly about -30% to -63%
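Steps: dispense buffer (Tris pH 8.0, NaCl 300 mM, TCEP 1 mM, BSA, Tween 20); add 5X protein mix (GST-E1A, His-CtBP, 125 nM each); pin 23 nL compound; 2 h at 37 °C, dark; add 5X beads (50 ug/mL); 1 h; read.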
HP1b chromo inh – HTS for Inhibitors of HP1-beta Chromodomain Interactions with Methylated Histone Tails | Chromobox protein homolog 1 (Homo sapiens), P83916 | AlphaScreen HP1-beta / biotin-H3K9me3 peptide binding | Potency, µM (series often up to 114 µM), hits mostly inhibitors | hit rate 0.56% among 390,000 | AID 540317, 2011; also: nearly all actives have a fitted effect of over 70% in size
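HP1-beta protein (50 nM final) preincubated 30 min at room temperature with biotinylated H3(1-18)K9me3 peptide (50 nM) in PBS pH 7.4, 0.01% Tween-20, then compound added for 30 min. AlphaScreen streptavidin donor/nickel chelate acceptor beads (10 ug/mL final), 30 min dark, luminescence read.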
JMJD2A Tudor inh – qHTS Assay for Inhibitors of JMJD2A-Tudor Domain | AlphaScreen JMJD2A-Tudor / H3K4me3 peptide binding | Potency, µM (titrated, usually from 114 µM), most hits filed as inhibitors | hit rate 4.4% among 390,000; also: nearly all actives have a fitted effect of over 50% in size
BAZ2B inh – qHTS Assay for Inhibitors of BAZ2B | Bromodomain adjacent to zinc finger domain protein 2B (Homo sapiens), Q9UIF8 | AlphaScreen BAZ2B-H3K14Ac peptide displacement | Potency, µM (series often up to 114 µM), usual class: inhibitors | hit rate 4.4% among 360,000 | AID 504333, 2011; also: nearly all actives have a fitted effect of over 60% in size
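Compounds, titrated to a top concentration of 110 uM, were incubated 30 min at room temperature with preformed BAZ2B/acetyl-K14 H3 peptide complex (50 nM each). Proximity signal was measured by AlphaScreen after 20 min with beads.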
Six1-Eya2 blk – qHTS Assay for Inhibitors of the Six1/Eya2 Interaction; Homeobox protein SIX1 (Homo sapiens) + Protein phosphatase EYA2 (Homo sapiens), …; AlphaScreen GST-Six1/His-Eya2 binding, biochemical; hits give low values; activity change, % (no concentration beside the values); hit rate 0.56% among 360,000; AID 651725, 2012; in the data active = activity change below about -65%; inconclusive = mostly about -30% to -63%
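Homogeneous AlphaScreen proximity assay pairing GST-Six1 with His-tagged Eya2 (added as 5X mix: 250 nM and 500 nM) in 50 mM Tris pH 8.0, 300 mM NaCl, 1 mM TCEP. Glutathione donor and nickel acceptor beads; 1 h, 37 °C, dark.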
A number is an active result; i = inactive; ? = inconclusive; nt = not tested or not shown; [ ] = another dose, or the depositor's remark. Unless noted, calls follow the shape of the dose curve; as a rule, active = well fitted inhibition curve with a large enough effect; inconclusive = small, poorly fitted or top-dose-only effect; inactive = no such curve, though single readings can be large or run the other way.

SMILES | G9a inh | CtBP-E1A inh | HP1b chromo inh | JMJD2A Tudor inh | BAZ2B inh | Six1-Eya2 blk
COc1ccc([C@]23Cc4ccccc4C(O2)C2=C(CC4(CCCCC4)OC2=O)O3)cc1 | i[2.33 µM] | nt | nt | nt | i[22.9 µM] | nt
CC1(OC(=O)CCc2ccccc2)C(=O)C=C2C=C(c3ccsc3)OC=C2C1=O (centres undefined) | ? | nt | nt | nt | 50µM | nt
CCOC(=O)c1c(C)oc2ncnc(Nc3cc(C)cc(C)c3)c12 | i | nt | i | i | i | nt
O=C(/C=C/c1ccc([N+](=O)[O-])cc1)/C=C/c1ccco1 | 10µM | nt | nt | nt | 28µM | nt
COc1ccc(-c2cc(C(F)(F)F)nc(SCC(=O)NC(C)c3ccccc3)n2)cc1 (centres undefined) | i | nt | i | i | i | nt
O=C(CNC(=O)c1cccc(-n2cnnn2)c1)Nc1ccc(F)c(F)c1 | ? | i | i | 89.1µM | i | i
CC(C)N=c1cc2n(-c3ccc(Cl)cc3)c3ccccc3nc-2cc1Nc1ccc(Cl)cc1 | 2.5µM | i | 4.5µM | 7.1µM | nt | ?
COc1ccc(-n2c(C)cc(/C=C3\SC(=S)NC3=O)c2C)cc1 | nt | nt | i | i | i | i
COc1ccc(C(C)=O)cc1CSc1nc2cc(C(=O)O)ccc2c(=O)n1Cc1ccccc1 | ? | i | i | i | 50µM | i
COc1ccc(S(=O)(=O)N2CCN(CC(=O)Nc3ccc(F)c(F)c3)CC2)cc1 | 45µM | i | i | i | i | i
O=[N+]([O-])c1ccc(O)c(C2=NNC(c3ccccc3F)C2)c1 (centres undefined) | 40µM | i | i | ? | i | i
CCOc1ccccc1NC(=O)c1c(NC(=O)C(C)Oc2ccc(Cl)cc2)sc2c1CCCCC2 (centres undefined) | i | nt | i | i | i | nt
CC(C)c1ccc(NC(=O)CCS(=O)(=O)c2ccc(Br)s2)cc1 | ? | nt | i | i | i | nt
Cc1c(C)c2c(c(C)c1OC(=O)CCC(=O)O)CC[C@@](C)(CCC[C@H](C)CCC[C@H](C)CCCC(C)C)O2 | i[12.7 µM] | nt | nt | nt | nt | nt
O=C(CSc1n[nH]c(-c2ccccn2)n1)Nc1ccccc1F | i | i | i | 2.5µM | 4.5µM | -92
CCOC(=O)c1ccc2ncc3c(-c4ccccc4)nn(-c4ccc(F)c(Cl)c4)c3c2c1 | i | nt | i | i | nt | nt
Nn1cc(-c2ccccc2)nc1SCC(=O)Nc1ccc2c(c1)OCO2 | 70.8µM | ? | i | ? | i | ?
CCN(CC)c1ccc(N=Cc2ccc([N+](=O)[O-])o2)cc1 | 2.51µM | i | 22.4µM | 39.8µM | 10µM | ?
COc1ccccc1N1CCN(C(=O)COc2cc(C)ccc2C)CC1 | i | i | ? | 20µM | i | i
COc1ccccc1NC(=S)NNC(=S)Nc1ccc(OC(F)F)cc1 | 1µM | i | ? | 79µM | i | i
CCOC(=O)c1c(C)oc2nc(C)nc(N3CCN(c4cc(Cl)ccc4C)CC3)c12 | ? | nt | i | i | ? | nt
CCOc1ccc(CCNC(=O)c2cn(-c3ccc(OC)cc3)c(=O)c3ccccc23)cc1OCC | i | nt | i | ? | i | nt
CCN(CC)S(=O)(=O)c1ccc(C)c(NC(=O)CNCc2ccccc2OC)c1 | 25µM | i | i | 11µM | i | i
COc1ccc2c(c1)[nH]c1c(=O)n(/N=C/c3ccc(OC)c(CN4CCCC4)c3)cnc12 | i[12.7 µM] | i | i | i[11.4 µM] | i | i
CCc1ccc(Oc2c(C(F)(F)F)oc3c(CN4CCCC(C)C4)c(O)ccc3c2=O)cc1 (centres undefined) | i | nt | i | i | i | nt
SMILES | G9a inh | CtBP-E1A inh | HP1b chromo inh | JMJD2A Tudor inh | BAZ2B inh | Six1-Eya2 blk
N#Cc1c(NC(=O)Cn2nc(C(F)(F)F)c3c2CCCC3)sc2c1CCC2 | 2.8µM | i | 32µM | ? | 79µM | i
O=C(Cc1ccccc1)Nc1ccccc1N1CCCC1 | 56µM | i | i | i | i | i
COc1cc(/C=C2/CCCC(C(=O)C(F)(F)F)=C2O)ccc1O | i | i | i | i | ? | i
COc1ccc(N2CCN(C(=O)c3cc(-c4cc(OC)ccc4OC)nc4ccccc34)CC2)cc1 | 25µM | i | ? | 35µM | 11µM | ?
O=C(c1ccccc1)c1ccccc1N1C(=O)C=CC1=O | 0.79µM | i | 11µM | 18µM | i | i
CC(C)Cn1c(=O)c(-[n+]2ccccc2)c([O-])c2ccccc21 | i | i | i | i | i | i
COc1cc([N+](=O)[O-])cc(/C=N/NC(=O)c2cc(C)nc3ccccc23)c1O | i | -83.5 | i | 22.4µM | 20µM | -93.1
COc1cc(-n2c(-c3ccccc3)n[nH]c2=S)c(OC)cc1Cl | nt | i | i | i | ? | i
O=C1CCCC2=C1C1(CCCC1)N=C(Nc1nc3ccccc3n1Cc1ccccc1)N2 | nt | nt | nt | i | nt | nt
CC(=O)c1cc(F)c(N2CCN(C(=O)Cc3ccccc3)CC2)cc1C | ? | i | i | i | 56µM | i
COc1ccc(N=C(C)C2C(=O)c3ccccc3C2=O)cc1 | nt | i | nt | nt | nt | i
C[C@@H]1CC2[C@@H]3C[C@H](F)C4=CC(=O)C(Cl)=C[C@]4(C)[C@@]3(F)[C@H](O)C[C@]2(C)[C@@]1(O)C(=O)CO (some centres undefined) | i[12.7 µM] | nt | nt | nt | nt | nt
COc1ccc(C2CC(=O)N(Cc3cccc(C)c3)c3c2c(C)nn3-c2nc(C)cc(C)n2)c(OC)c1 (centres undefined) | i | nt | i | i | i | nt
Cc1ccc(Cl)cc1-c1ccc(C=Nc2ccc(N3CCOCC3)cc2)o1 | ? | i | ? | 35µM | 28µM | i
COc1ccc2[nH]c(C(=O)NCCN3CCCCC3)cc2c1 | 56.2µM | i | i | i | i | i
Cc1ccc2nc(N(Cc3cccnc3)C(=O)CCOc3ccccc3)sc2c1 | i | nt | i | i | i | nt
C[C@H](NC(=O)OC(C)(C)C)c1nnc(SCc2c(F)cccc2Cl)o1 | i | nt | i | i | 89µM | nt
CCC(C)(C)n1nnnc1C(c1cc2cc(OC)c(OC)cc2[nH]c1=O)N1CCc2ccccc21 (centres undefined) | 45µM | i | i | ? | i | i
COc1cccc(N2CC(C(=O)Nc3nnc(SCC(=O)NCC4CCCO4)s3)CC2=O)c1 (centres undefined) | i[12.7 µM] | i | i | i | i | i
CCCCCCCCCCCCCCCCCC(=O)NCC(COP(=O)([O-])OCC[N+](C)(C)C)OCC (centres undefined) | 13.4µM | nt | nt | nt | nt | nt
